This is an account of results in PubChem BioAssay (NCI).

Structures are written as SMILES. Compounds without any hit were thinned out: in the full panel of roughly 79,000, 15% have a hit. Values without a mark were called inactive. Activity calls are given as the source filed them. Cut-off read from the data, not from the text of the source: active = growth inhibition above about 70%; inactive = the rest.

Assay [1] in a line: NCI Yeast Anticancer Drug Screen. Data for the rad50 strain (AID 155).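 Note: 0% = growth of vehicle-only cultures of the same strain.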 To be noted: S. cerevisiae rad50 strain growth inhibition, active compounds read high. Summed up: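 Compounds were tested on a yeast strain with an engineered DNA damage repair alteration; the reported value is growth inhibition normalised to vehicle treatment.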
The nature of assay [2]: NCI Yeast Anticancer Drug Screen. Data for the mec2-1 strain (AID 157). The settings on record: S. cerevisiae mec2-1 strain, active compounds read high. The procedure, abridged:
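Readout is yeast growth inhibition, normalised to vehicle-treated controls, in the mec2-1 strain exposed to compound.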

The nature of assay [3]: NCI Yeast Anticancer Drug Screen. Data for the sgs1 mgt1 strain (AID 161).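 Note: 0% = growth of cultures given vehicle only.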 The settings on record: S. cerevisiae sgs1 mgt1 strain, active compounds read high. The procedure, abridged:
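Yeast cells carrying a defined DNA-repair defect were exposed to test compounds. Growth inhibition was measured relative to vehicle-treated controls.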

Assay [4] is described as follows: NCI Yeast Anticancer Drug Screen. Data for the cln2 rad14 strain (AID 165).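 Note: 0% = growth equal to vehicle treated cultures.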 To be noted: S. cerevisiae cln2 rad14 strain, active compounds read high. The procedure, abridged: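 Relative to vehicle controls, growth inhibition of compound-treated cln2 rad14 yeast was recorded.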
Assay [5] in a line: NCI Yeast Anticancer Drug Screen. Data for the bub3 strain (AID 167). To be noted: S. cerevisiae bub3 mutant strain, active compounds read high. Summed up: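 Growth of a checkpoint-deficient yeast mutant is measured after compound exposure. Values represent inhibition relative to vehicle.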
Assay [6] can be described thus: NCI Yeast Anticancer Drug Screen. Data for the mlh1 rad18 strain (AID 175). To be noted: S. cerevisiae mlh1 rad18 strain growth inhibition, active compounds read high. Summed up: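 Test agents were incubated with a yeast strain of defined genotype (DNA damage repair defect). Inhibition of growth was derived by comparison with vehicle-exposed cultures.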
The mark [7] stands for this setting: at 5.0 µM (retest, dose inferred, filed as 0.5).
The mark [8] stands for this setting: at 50.0 µM (retest, dose inferred, filed as 5.0).

Take `CCCCCCCCCCCCCCCCCCOC(=O)C(N)CCCCN` (stereo not given): the growth inhibition in assay [1] (setting [7]) is 2%; in assay [1] (setting [8]) it was 98% (active); in assay [1] (at 50.0 µM), 98.3% (active); in assay [2] (setting [7]), -3%; in assay [2] (setting [8]), 97% (active); in assay [2] (at 50.0 µM) it was 98.8% (active). The growth inhibition in assay [3] (setting [7]) was 3%; in assay [3] (setting [8]), 97% (active); in assay [3] (at 50.0 µM) it was 50.5%; in assay [4] (setting [7]), -7%; in assay [4] (setting [8]) it was 87% (active); in assay [4] (at 50.0 µM), 96.7% (active). Besides, the growth inhibition is -7% in assay [5] (setting [7]); 96% (active) in assay [5] (setting [8]); 98.2% (active) in assay [5] (at 50.0 µM); -5% in assay [6] (setting [7]); 96% (active) in assay [6] (setting [8]); 98.3% (active) in assay [6] (at 50.0 µM).
With `C=CC1(C)CCC2C(=CCC3C(C)(COC4OC(CO)C(O)C(O)C4O)C(O)CCC23C)C1` (stereo not given), the growth inhibition is -4% in assay [1] (setting [7]); 99% (active) in assay [1] (setting [8]); 93.2% (active) in assay [1] (at 50.0 µM); -1% in assay [2] (setting [7]); 99% (active) in assay [2] (setting [8]); 93.9% (active) in assay [2] (at 50.0 µM). Moreover, the growth inhibition was -3% in assay [3] (setting [7]); 43% in assay [3] (setting [8]); 93.8% (active) in assay [3] (at 50.0 µM); -1% in assay [4] (setting [7]); 70% (active) in assay [4] (setting [8]); 91.5% (active) in assay [4] (at 50.0 µM). The growth inhibition was 18% in assay [5] (setting [7]); 92% (active) in assay [5] (setting [8]); 93.6% (active) in assay [5] (at 50.0 µM); -3% in assay [6] (setting [7]); 99% (active) in assay [6] (setting [8]); 92.8% (active) in assay [6] (at 50.0 µM).
`CN(C)CCOC1(CC2CCCCC2)CCC(C(C)(C)C)CC1` (stereo not given): the growth inhibition in assay [1] (setting [7]) was -9%; in assay [1] (setting [8]) it was 100% (active); in assay [1] (at 50.0 µM), 99% (active); in assay [2] (setting [7]) it was -17%; in assay [2] (setting [8]) it was 99% (active); in assay [2] (at 50.0 µM) it was 99% (active). In addition, the growth inhibition was -6% in assay [3] (setting [7]); 99% (active) in assay [3] (setting [8]); 99.4% (active) in assay [3] (at 50.0 µM); 11% in assay [4] (setting [7]); 100% (active) in assay [4] (setting [8]); 99.5% (active) in assay [4] (at 50.0 µM). In addition, the growth inhibition in assay [5] (setting [7]) was -1%; in assay [5] (setting [8]), 100% (active); in assay [5] (at 50.0 µM), 98.9% (active); in assay [6] (setting [7]), 14%; in assay [6] (setting [8]) it was 100% (active); in assay [6] (at 50.0 µM), 99.3% (active).
Turning to `CCC1CCC(CC)C1O` (stereo not given), the growth inhibition is 1% in assay [1] (setting [7]); 6% in assay [1] (setting [8]); 34.9% in assay [1] (at 50.0 µM); 0% in assay [2] (setting [7]); -3% in assay [2] (setting [8]); 22.9% in assay [2] (at 50.0 µM). In addition, the growth inhibition in assay [3] (setting [7]) is 2%; in assay [3] (setting [8]), 0%; in assay [3] (at 50.0 µM), 26.8%; in assay [4] (setting [7]) it was 1%; in assay [4] (setting [8]), 4%; in assay [4] (at 50.0 µM), 29.8%. For the same compound, the growth inhibition in assay [5] (setting [7]) is 1%; in assay [5] (setting [8]) it was 2%; in assay [5] (at 50.0 µM), 78.7% (active); in assay [6] (setting [7]), -2%; in assay [6] (setting [8]) it was 2%; in assay [6] (at 50.0 µM) it was 28.5%.
For `CCCCCCCCCCCCCCCCN1CCSCC1`, the growth inhibition was 39% in assay [1] (setting [7]); 98% (active) in assay [1] (setting [8]); 98.3% (active) in assay [1] (at 50.0 µM); 45% in assay [2] (setting [7]); 99% (active) in assay [2] (setting [8]); 99% (active) in assay [2] (at 50.0 µM). Further, the growth inhibition in assay [3] (setting [7]) was 65%; in assay [3] (setting [8]), 99% (active); in assay [3] (at 50.0 µM) it was 98.9% (active); in assay [4] (setting [7]), 23%; in assay [4] (setting [8]), 99% (active); in assay [4] (at 50.0 µM) it was 98.7% (active). Besides, the growth inhibition in assay [5] (setting [7]) is 36%; in assay [5] (setting [8]), 99% (active); in assay [5] (at 50.0 µM), 99% (active); in assay [6] (setting [7]) it was 69%; in assay [6] (setting [8]), 99% (active); in assay [6] (at 50.0 µM), 98.7% (active).
In the case of `CCCCn1c(C)nc2cc(C(F)(F)F)cc(N)c21`, the growth inhibition in assay [1] (setting [7]) was 0%; in assay [1] (setting [8]) it was 41%; in assay [1] (at 50.0 µM), 78.6% (active); in assay [2] (setting [7]), -4%; in assay [2] (setting [8]), 35%; in assay [2] (at 50.0 µM), 48.3%. Also, the growth inhibition in assay [3] (setting [7]) is 0%; in assay [3] (setting [8]), 31%; in assay [3] (at 50.0 µM), 93.6% (active); in assay [4] (setting [7]), -5%; in assay [4] (setting [8]) it was 8%; in assay [4] (at 50.0 µM), 6.6%. In addition, the growth inhibition is -8% in assay [5] (setting [7]); 10% in assay [5] (setting [8]); 31.9% in assay [5] (at 50.0 µM); -11% in assay [6] (setting [7]); 65% in assay [6] (setting [8]); 43.5% in assay [6] (at 50.0 µM).
`Oc1ccccc1/C=N\N=C\c1ccccc1O`: the growth inhibition in assay [1] (setting [7]) was 5%; in assay [1] (setting [8]) it was -22%; in assay [1] (at 50.0 µM), 8.75%; in assay [2] (setting [7]), -10%; in assay [2] (setting [8]) it was -3%; in assay [2] (at 50.0 µM), 3.5%. Moreover, the growth inhibition is 4% in assay [3] (setting [7]); 4% in assay [3] (setting [8]); -10.8% in assay [3] (at 50.0 µM); 7% in assay [4] (setting [7]); -3% in assay [4] (setting [8]); 37.2% in assay [4] (at 50.0 µM). Moreover, the growth inhibition in assay [5] (setting [7]) was -70%; in assay [5] (setting [8]) it was 6%; in assay [5] (at 50.0 µM) it was 0.8%; in assay [6] (setting [7]) it was 2%; in assay [6] (setting [8]), 0%; in assay [6] (at 50.0 µM), 13.2%.
For the compound `COC(=O)/C(=N\NC(=O)c1ccccc1O)C(C#N)c1ccc(Cl)cc1` (stereo not given), the growth inhibition in assay [1] (setting [7]) was -4%; in assay [1] (setting [8]), 44%; in assay [1] (at 50.0 µM), 62.1%; in assay [2] (setting [7]) it was -1%; in assay [2] (setting [8]), 65%; in assay [2] (at 50.0 µM), 54.8%. The growth inhibition in assay [3] (setting [7]) is 13%; in assay [3] (setting [8]), 73% (active); in assay [3] (at 50.0 µM), 68%; in assay [4] (setting [7]) it was -7%; in assay [4] (setting [8]), 42%; in assay [4] (at 50.0 µM) it was 43.4%. Further, the growth inhibition in assay [5] (setting [7]) is -3%; in assay [5] (setting [8]), 79% (active); in assay [5] (at 50.0 µM), 71.8% (active); in assay [6] (setting [7]), 0%; in assay [6] (setting [8]), 60%; in assay [6] (at 50.0 µM) it was 70.6% (active).
`CCN(CC)CC(O)CNc1cc(C)nc(/N=C(\N)Nc2ccc(Cl)c(Cl)c2)n1` (stereo not given): the growth inhibition in assay [1] (setting [7]) was 0%; in assay [1] (setting [8]), 64%; in assay [1] (at 50.0 µM), 88.8% (active); in assay [2] (setting [7]), -21%; in assay [2] (setting [8]) it was 34%; in assay [2] (at 50.0 µM), 57.3%. Besides, the growth inhibition in assay [3] (setting [7]) is -11%; in assay [3] (setting [8]), 54%; in assay [3] (at 50.0 µM), 87% (active); in assay [4] (setting [7]), -3%; in assay [4] (setting [8]), 19%; in assay [4] (at 50.0 µM), 31.7%. For the same compound, the growth inhibition is -2% in assay [5] (setting [7]); 30% in assay [5] (setting [8]); 34.2% in assay [5] (at 50.0 µM); 12% in assay [6] (setting [7]); 86% (active) in assay [6] (setting [8]); 81.2% (active) in assay [6] (at 50.0 µM).
As for `CN(C)CCCNc1c2ccccc2nc2ccc(F)cc12`, the growth inhibition in assay [1] (setting [7]) was 0%; in assay [1] (setting [8]), 24%; in assay [1] (at 50.0 µM), 27.2%; in assay [2] (setting [7]) it was -8%; in assay [2] (setting [8]), 26%; in assay [2] (at 50.0 µM), 24.4%. The growth inhibition in assay [3] (setting [7]) is 6%; in assay [3] (setting [8]), 24%; in assay [3] (at 50.0 µM), 15.2%; in assay [4] (setting [7]), 8%; in assay [4] (setting [8]), 21%; in assay [4] (at 50.0 µM) it was 81.8% (active). Also, the growth inhibition in assay [5] (setting [7]) was 0%; in assay [5] (setting [8]), 6%; in assay [5] (at 50.0 µM), 42.5%; in assay [6] (setting [7]), 14%; in assay [6] (setting [8]) it was 27%; in assay [6] (at 50.0 µM), 36.8%.
